# Data from the supplement of paper PMC6555819.
# System: VDR:RXRa (NR concentration 270 nM, RXRa partner concentration 90 nM)
# Assay: PBM binding z-score (relative to random genomic background probes); higher = stronger binding; sequences stand for … in GC…GCGATTGACAGCGTAGAATGAAGG
# Method: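 Protein-binding microarray (Agilent 4x180K custom design, double-stranded 60-nt probes: 5' GC cap, 34-nt variable region, 24-nt constant primer region; full probe sequence given). Purified or IVT nuclear receptor:RXRα heterodimers (3:1 NR:RXRα, mostly 270:90 nM) or homodimers were incubated for 1 h in PBS with 2% milk and no ligand, then detected with Alexa488 antibodies. Fluorescence from o1-orientation probes (~5 replicates averaged) was converted to z-scores against 500 random hg19 background probes. Variable regions are seed direct-repeat (DR0–DR5) sites, all their single-nucleotide variants and half-site ablations.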
row,Sequence,PBM binding z-score
1,TCGAGTAGGTTAGTCGGGGCATCCAGCCAACATA,1.5
2,GCTATAAGTTGAAAGGGCAACCGAATGATTCTCG,0.931
3,ATCTCTAGGTAAAAGTGCAGTGAATCCCGAGGAT,0.00627
4,CAAACTAGGTCACAAAGGTCAAAGTCCGTGCGTA,7.28
5,CCTCCAAGGTCAAAGGTCAGTGAAGAGATGACGG,6.52
6,GCTCGGAGGACAAGGTCGGAGCTTTGTCCGTAGA,-0.159
7,ATCTCTAGGTAAAAGTTCAGTTAATCCCGAGGAT,1.44
8,TCTACTAGTTGATTAGGGCAACCGAAACAGCGGA,0.208
9,TTTTGTAGATCAAAGGTTAAGAAAGCCGAAGCCT,1.41
10,CGTCAAAGTTTAAGGTAACGTAACAGAAAGCAGC,0.3
11,TGAATGAGGTTAAAGATCAGGGATCGTGGCGTCG,1.85
12,TAGCCTAGGTCAGATCTGGCCAGTATACGCTATA,0.166
13,ATATTTAGGTTAAGGGTCATTCAGGTTGGTTCGC,5.46
14,CCTTACGGGTCAAGGCTATAGCACGGGTGGTACG,2.77
15,CAAACTAGGTCAAGATCAAAGTCGGTTTGTGCCA,1.52
16,ATATGTTGGTTAGCTGGGGTCATTCAGACTAGGC,5.16
17,CAGCCTAGGTTAGGGCCAGTATAGGAGGAACGTT,-0.611
18,GCGACTGGGGCAGAGCAGGTTACCATAAGGTTGG,-0.508
19,TCGAGTTGGTTAGGGGCATTCAGAATGGCGTCGA,1.84
20,AGAATGAGGGTATTAAGATCAGGGAATTGCGGTC,0.128

row,Sequence,PBM binding z-score
1,ACAGACAGGTGATGAAGGTAACTTAGGCTATCAT,0.0593
2,TCTGCTAGGTCAACGATGGTCAGCTTATCTGCTA,1.63
3,TAGCGTAGGTCATTCAGGGGCCAGTATAGAAAGC,3.37
4,CAAATTAGGTCACCGGAAGGTCAAAGTCCGCATG,5.86
5,TGAATGAGGTTAATGATCAGGGAACGTGGCGTCG,0.633
6,CAAACTAGGTCAAAGGGCAAAGTCGAGCCAACCA,3.83
7,TCTCGGAGGACACGAAGGTGAGAGCTTTCCAGAG,-0.377
8,TCAGCCAGGTGAAGGTAACTCAGGTACGCAGTCG,0.261
9,TTACCAAGGTGAGCTGAGGTCGTTGGTCCAACTC,3.79
10,CCGAGTAGGATATGGGGCATTCAGGCAACGGTGA,-0.284
11,CGTCCAAGGTCAAGGTCTGTGAAAGAGACTCGAA,3.73
12,ACAGACAGGTGAGTGAGGGTAACTCAGCTGGACG,2
13,ACTTACGGGTCAACGAGGTTATAACACGCGTATA,7.9
14,ATCTCTAGGTAACATGTTCAGTGAAAGAGAGGAC,0.0615
15,ATATGTGGGTTAGCTGGGGTCATTCAGACTAGGC,5.99
16,ATATGTAGGTTATCAGGTCATTCAGTTTGCGCAT,4.71
17,GCCATTAGTTGAAAGGGCAACCGAATGATTCTCG,0.274
18,CTACCAAGGTGAGCAAGGTCGTTGATTACTATTC,5.03
19,CCTGCTGGGCCACGAAAGGTCATTGATTCAGTGA,4.08
20,TCTTGCAGATCAATAGAGGTTAAGAAAGTGCGCT,1.79
